Holding throughout (experiment): DAPPL (digital affinity profiling via proximity ligation, sequencing); 10 mM Tris-HCl pH 7.5, 50 mM NaCl, 1 mM DTT, 4% glycerol, room temperature, 30 min; GST-TFs on glutathione beads, 16-mer random dsDNA library, 0.1% formaldehyde crosslink after washing; high values mean tight binding
The target in one assay is T1, FLI1 (Homo sapiens, UniProt Q01543 1-452).
T1 sequence: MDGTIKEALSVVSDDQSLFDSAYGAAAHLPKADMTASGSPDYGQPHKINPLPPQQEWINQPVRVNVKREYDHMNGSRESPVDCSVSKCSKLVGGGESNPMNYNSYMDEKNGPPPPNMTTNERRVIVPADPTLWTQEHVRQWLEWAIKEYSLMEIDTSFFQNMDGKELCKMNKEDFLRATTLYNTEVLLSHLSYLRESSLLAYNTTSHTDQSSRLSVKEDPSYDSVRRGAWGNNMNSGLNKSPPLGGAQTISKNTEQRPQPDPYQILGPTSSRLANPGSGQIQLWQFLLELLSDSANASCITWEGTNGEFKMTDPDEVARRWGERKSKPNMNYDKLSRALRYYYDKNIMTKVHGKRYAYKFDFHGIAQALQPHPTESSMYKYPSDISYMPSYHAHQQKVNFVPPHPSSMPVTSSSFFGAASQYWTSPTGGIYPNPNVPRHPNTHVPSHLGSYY
As to conditions: protein: recombinant; tags: N-terminal GST; dsDNA, one strand shown. The procedure, abridged:
(§1)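 Human transcription factors were made in yeast as GST fusions, captured on glutathione beads and barcoded with DNA. With a tag-only sample included, the pool was incubated with 200 nmole of a random double-stranded 16-mer DNA library in Tris/NaCl/DTT/glycerol buffer at room temperature for 30 min, then crosslinked with 0.1% formaldehyde after washing, ligated by proximity, amplified and sequenced. For binding signal, each hexamer's read frequency for a factor is divided by its frequency for the tag-only sample.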

In the next assay the target is T2, ELK1 (Homo sapiens, UniProt P19419 1-428).
T2 sequence: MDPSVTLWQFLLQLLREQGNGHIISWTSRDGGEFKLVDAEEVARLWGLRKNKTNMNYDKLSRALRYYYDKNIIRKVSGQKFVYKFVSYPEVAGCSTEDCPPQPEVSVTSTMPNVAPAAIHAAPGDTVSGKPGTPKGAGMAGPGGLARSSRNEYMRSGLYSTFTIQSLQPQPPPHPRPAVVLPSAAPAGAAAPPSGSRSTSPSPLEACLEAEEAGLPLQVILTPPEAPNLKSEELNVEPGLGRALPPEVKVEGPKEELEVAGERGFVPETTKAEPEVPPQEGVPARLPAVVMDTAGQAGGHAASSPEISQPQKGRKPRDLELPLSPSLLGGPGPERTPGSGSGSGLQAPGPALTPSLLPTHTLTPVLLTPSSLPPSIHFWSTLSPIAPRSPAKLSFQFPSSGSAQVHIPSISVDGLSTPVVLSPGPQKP
The note with it: protein: recombinant; tags: N-terminal GST; dsDNA, one strand shown. The procedure, abridged:
as §1

In another assay the target is T3, GABPA (Homo sapiens, UniProt Q06546 1-454).
T3 sequence: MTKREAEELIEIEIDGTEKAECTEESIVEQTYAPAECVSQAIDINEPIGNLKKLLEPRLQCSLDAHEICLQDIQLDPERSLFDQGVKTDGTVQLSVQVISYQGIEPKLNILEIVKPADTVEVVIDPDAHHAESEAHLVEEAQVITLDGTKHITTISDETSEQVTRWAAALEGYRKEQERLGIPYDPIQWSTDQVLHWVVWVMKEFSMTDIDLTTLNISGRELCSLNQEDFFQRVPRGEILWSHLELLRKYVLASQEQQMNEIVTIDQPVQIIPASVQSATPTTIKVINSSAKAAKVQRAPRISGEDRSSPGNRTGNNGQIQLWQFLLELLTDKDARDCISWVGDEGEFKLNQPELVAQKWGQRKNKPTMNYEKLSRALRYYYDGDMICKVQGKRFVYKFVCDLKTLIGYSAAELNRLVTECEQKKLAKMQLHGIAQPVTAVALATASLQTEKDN
As to conditions: protein: recombinant; tags: N-terminal GST; dsDNA, one strand shown. In short, it runs like this:
as §1

In another assay the target is T4, ERG (Homo sapiens, UniProt P11308 1-479).
T4 sequence: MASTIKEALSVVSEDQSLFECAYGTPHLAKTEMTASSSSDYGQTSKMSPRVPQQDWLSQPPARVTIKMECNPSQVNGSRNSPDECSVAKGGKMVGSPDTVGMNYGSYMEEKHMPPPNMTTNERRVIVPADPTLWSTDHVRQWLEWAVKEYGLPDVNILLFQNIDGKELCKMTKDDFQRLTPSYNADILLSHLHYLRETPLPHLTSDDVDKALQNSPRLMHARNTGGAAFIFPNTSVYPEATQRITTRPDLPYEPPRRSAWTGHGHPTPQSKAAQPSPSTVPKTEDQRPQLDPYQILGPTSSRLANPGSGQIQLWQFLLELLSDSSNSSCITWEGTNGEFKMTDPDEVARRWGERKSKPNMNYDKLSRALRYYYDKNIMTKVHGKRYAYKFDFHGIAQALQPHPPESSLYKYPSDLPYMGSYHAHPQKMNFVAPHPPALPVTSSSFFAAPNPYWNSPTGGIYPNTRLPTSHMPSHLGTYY
The note with it: protein: recombinant; tags: N-terminal GST; dsDNA, one strand shown. The procedure, abridged:
as §1

In a further assay the target is ELF1 (Homo sapiens, UniProt P32519 1-619). As to conditions: protein: recombinant; tags: N-terminal GST; dsDNA, one strand shown. In short, it runs like this: as §1
Chain of ELF1 (P32519 whole entry): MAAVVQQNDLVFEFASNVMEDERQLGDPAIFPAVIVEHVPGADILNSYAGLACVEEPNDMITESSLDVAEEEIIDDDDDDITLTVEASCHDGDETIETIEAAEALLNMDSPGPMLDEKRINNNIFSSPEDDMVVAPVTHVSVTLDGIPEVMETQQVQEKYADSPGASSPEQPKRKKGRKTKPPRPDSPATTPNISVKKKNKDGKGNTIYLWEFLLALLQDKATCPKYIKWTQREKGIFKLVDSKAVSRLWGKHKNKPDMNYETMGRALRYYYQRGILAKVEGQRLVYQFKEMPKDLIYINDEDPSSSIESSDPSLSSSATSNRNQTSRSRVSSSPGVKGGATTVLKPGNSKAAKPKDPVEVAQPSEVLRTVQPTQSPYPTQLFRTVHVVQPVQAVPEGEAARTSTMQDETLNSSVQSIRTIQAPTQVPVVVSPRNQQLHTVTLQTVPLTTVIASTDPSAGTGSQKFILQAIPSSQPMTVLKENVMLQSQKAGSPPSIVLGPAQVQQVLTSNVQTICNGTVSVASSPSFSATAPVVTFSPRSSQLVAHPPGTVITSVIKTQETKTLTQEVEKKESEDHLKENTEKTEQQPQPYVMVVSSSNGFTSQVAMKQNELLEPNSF
In the next assay the target is T5, EHF (Homo sapiens, UniProt Q9NZC4 1-300).
T5 sequence: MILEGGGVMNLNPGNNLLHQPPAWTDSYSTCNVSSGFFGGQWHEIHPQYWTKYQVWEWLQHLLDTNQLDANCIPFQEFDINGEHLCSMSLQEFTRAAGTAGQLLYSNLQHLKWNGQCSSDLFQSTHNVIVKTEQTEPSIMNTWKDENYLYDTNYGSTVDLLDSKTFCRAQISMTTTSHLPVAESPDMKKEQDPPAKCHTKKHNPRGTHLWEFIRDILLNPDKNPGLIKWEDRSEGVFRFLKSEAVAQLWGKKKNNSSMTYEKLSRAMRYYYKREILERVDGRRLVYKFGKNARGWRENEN
The note with it: protein: recombinant; tags: N-terminal GST; dsDNA, one strand shown. In short, it runs like this:
as §1

In another assay the target is SPI1 (Homo sapiens, UniProt P17947 1-270). The note with it: protein: recombinant; tags: N-terminal GST; dsDNA, one strand shown. The procedure, abridged:
as §1

In another assay the target is SPIB (Homo sapiens, UniProt Q01892 1-262). As to conditions: protein: recombinant; tags: N-terminal GST; dsDNA, one strand shown. In short, it runs like this: as §1
Chain of SPIB (Q01892 whole entry): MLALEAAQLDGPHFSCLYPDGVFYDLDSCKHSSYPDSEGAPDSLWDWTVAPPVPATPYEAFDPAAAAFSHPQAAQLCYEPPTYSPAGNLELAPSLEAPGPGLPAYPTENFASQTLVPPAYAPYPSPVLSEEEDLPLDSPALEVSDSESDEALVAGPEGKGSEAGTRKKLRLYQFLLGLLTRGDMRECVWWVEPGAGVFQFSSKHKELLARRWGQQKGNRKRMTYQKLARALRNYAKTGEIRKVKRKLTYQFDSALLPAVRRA
The target in a further assay is T6, ELK3 (Homo sapiens, UniProt P41970 1-407).
T6 sequence: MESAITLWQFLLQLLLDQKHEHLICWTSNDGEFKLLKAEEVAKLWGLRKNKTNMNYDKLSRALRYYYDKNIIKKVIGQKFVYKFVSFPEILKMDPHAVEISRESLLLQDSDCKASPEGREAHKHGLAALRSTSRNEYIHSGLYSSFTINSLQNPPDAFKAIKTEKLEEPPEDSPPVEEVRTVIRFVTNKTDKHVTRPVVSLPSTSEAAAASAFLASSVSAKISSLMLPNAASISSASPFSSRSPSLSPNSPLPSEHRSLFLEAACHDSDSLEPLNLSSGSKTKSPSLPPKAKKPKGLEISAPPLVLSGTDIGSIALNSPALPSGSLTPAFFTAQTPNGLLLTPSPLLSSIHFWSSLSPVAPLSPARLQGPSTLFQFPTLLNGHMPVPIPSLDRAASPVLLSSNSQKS
As to conditions: protein: recombinant; tags: N-terminal GST; dsDNA, one strand shown. The procedure, abridged:
as §1

The target in the next assay is T7, FEV (Homo sapiens, UniProt Q99581 1-238).
T7 sequence: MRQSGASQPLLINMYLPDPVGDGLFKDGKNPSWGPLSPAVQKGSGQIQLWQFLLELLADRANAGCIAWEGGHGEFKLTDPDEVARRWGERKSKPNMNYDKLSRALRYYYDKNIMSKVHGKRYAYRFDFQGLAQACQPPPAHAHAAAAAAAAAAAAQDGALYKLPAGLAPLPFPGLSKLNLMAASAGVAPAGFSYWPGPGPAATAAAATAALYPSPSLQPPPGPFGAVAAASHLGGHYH
The note with it: protein: recombinant; tags: N-terminal GST; dsDNA, one strand shown. The procedure, abridged: as §1

Another assay addresses ETV5 (Homo sapiens, UniProt P41161 1-510). As to conditions: protein: recombinant; tags: N-terminal GST; dsDNA, one strand shown. The procedure, abridged:
as §1

The target of another assay is HSF1 (Homo sapiens, UniProt Q00613 1-529). As to conditions: protein: recombinant; tags: N-terminal GST; chain copies: 3; dsDNA, one strand shown. The procedure, abridged: as §1
Chain of HSF1 (Q00613 whole entry): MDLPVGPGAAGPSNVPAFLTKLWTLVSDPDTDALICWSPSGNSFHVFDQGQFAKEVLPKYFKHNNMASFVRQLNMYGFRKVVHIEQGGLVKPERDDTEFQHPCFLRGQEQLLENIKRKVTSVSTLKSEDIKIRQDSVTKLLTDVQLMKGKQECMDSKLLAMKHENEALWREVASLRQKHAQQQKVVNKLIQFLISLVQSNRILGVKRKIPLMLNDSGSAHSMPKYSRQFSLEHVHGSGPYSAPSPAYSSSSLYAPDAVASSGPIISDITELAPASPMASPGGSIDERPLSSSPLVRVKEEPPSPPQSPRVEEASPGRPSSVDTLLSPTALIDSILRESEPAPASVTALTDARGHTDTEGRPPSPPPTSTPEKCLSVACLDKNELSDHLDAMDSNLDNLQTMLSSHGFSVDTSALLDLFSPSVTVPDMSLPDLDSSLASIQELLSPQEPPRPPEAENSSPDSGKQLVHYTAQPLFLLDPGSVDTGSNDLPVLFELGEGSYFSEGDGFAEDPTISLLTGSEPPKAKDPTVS
The next assay deals with T8, SPIC (Homo sapiens, UniProt Q8N5J4 1-248).
T8 sequence: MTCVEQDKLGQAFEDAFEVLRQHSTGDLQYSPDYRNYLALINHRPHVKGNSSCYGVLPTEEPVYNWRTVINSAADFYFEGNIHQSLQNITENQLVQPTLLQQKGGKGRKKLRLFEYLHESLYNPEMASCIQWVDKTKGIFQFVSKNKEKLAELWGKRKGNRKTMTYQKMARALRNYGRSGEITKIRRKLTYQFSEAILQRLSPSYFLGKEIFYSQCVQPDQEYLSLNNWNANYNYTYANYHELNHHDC
The note with it: protein: recombinant; tags: N-terminal GST; dsDNA, one strand shown. The procedure, abridged: as §1

For a further assay, the target named is ELF4 (Homo sapiens, UniProt Q99607 1-663). As to conditions: protein: recombinant; tags: N-terminal GST; dsDNA, one strand shown. In short, it runs like this: as §1
Chain of ELF4 (Q99607 whole entry): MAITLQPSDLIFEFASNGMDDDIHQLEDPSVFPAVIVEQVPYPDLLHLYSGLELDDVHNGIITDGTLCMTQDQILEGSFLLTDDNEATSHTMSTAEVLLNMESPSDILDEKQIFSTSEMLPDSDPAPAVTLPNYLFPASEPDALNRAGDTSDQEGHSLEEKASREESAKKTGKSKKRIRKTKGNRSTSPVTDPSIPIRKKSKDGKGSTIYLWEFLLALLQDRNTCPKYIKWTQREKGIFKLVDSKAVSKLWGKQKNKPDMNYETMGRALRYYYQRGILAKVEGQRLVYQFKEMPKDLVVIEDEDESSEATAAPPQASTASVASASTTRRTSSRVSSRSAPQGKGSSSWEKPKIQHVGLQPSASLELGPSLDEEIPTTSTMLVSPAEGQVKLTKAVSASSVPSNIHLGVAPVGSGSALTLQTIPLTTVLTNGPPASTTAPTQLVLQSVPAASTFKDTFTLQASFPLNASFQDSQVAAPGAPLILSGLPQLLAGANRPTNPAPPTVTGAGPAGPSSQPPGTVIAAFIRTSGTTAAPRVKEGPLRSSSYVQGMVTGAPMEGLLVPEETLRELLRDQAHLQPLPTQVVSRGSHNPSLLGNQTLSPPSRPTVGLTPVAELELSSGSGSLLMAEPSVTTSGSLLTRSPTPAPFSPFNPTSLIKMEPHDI
The target in the next assay is T9, ELK4 (Homo sapiens, UniProt P28324-2 1-405).
T9 sequence: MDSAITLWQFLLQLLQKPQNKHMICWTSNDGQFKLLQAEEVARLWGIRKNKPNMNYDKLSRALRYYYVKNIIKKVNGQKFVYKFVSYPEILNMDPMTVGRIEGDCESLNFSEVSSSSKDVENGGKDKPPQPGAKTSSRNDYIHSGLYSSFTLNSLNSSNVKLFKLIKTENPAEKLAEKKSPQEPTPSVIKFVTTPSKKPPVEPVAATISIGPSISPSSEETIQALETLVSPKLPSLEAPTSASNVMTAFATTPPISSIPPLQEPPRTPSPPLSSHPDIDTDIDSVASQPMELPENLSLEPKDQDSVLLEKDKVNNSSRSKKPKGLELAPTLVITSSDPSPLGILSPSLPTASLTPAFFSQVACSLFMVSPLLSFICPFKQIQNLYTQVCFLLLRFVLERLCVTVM
As to conditions: protein: recombinant; tags: N-terminal GST; dsDNA, one strand shown. In short, it runs like this: as §1

For the next assay, the target named is T10, ETV2 (Homo sapiens, UniProt O00321 1-342).
T10 sequence: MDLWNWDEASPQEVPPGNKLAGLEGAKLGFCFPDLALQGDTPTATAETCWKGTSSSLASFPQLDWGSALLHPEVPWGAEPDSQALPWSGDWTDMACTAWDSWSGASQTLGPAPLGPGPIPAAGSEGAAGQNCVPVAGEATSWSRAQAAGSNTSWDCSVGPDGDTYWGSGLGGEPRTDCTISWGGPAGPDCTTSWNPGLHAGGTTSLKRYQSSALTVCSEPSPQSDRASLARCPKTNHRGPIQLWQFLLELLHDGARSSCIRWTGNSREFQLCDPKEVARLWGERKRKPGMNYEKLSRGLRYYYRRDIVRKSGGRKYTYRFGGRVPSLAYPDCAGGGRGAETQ
As to conditions: protein: recombinant; tags: N-terminal GST; dsDNA, one strand shown. In short, it runs like this: as §1

A further assay addresses T11, ELF3 (Homo sapiens, UniProt P78545 1-371).
T11 sequence: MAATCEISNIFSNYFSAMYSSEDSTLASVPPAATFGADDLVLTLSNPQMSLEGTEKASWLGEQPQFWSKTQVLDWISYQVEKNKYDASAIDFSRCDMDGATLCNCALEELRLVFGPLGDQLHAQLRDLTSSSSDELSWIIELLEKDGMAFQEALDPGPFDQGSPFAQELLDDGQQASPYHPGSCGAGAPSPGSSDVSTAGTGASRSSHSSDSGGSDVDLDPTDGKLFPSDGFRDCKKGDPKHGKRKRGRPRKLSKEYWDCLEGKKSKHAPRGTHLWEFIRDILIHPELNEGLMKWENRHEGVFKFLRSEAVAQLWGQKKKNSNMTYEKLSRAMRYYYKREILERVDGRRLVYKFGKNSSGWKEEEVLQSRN
As to conditions: protein: recombinant; tags: N-terminal GST; dsDNA, one strand shown. The procedure, abridged: as §1

Another assay deals with CRX (Homo sapiens, UniProt O43186 1-299). As to conditions: protein: recombinant; tags: N-terminal GST; dsDNA, one strand shown. In short, it runs like this:
as §1

A further assay concerns the target ETV1 (Homo sapiens, UniProt P50549 1-477). As to conditions: protein: recombinant; tags: N-terminal GST; dsDNA, one strand shown. The procedure, abridged: as §1

Chain of ETV5 (P41161 whole entry): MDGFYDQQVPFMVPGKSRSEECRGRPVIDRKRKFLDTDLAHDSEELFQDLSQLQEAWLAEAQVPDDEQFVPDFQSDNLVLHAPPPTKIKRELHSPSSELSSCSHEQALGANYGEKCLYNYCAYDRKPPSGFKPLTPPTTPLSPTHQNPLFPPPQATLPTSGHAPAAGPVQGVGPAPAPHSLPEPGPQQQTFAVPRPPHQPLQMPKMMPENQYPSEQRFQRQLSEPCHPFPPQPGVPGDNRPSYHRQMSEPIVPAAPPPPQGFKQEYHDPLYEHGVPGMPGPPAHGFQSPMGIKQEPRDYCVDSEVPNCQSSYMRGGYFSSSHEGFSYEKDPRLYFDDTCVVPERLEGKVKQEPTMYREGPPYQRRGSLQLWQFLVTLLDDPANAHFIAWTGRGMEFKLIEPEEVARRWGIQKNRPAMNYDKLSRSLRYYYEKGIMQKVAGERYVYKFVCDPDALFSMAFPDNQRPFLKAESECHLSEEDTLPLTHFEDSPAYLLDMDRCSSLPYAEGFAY
Chain of ETV1 (P50549 whole entry): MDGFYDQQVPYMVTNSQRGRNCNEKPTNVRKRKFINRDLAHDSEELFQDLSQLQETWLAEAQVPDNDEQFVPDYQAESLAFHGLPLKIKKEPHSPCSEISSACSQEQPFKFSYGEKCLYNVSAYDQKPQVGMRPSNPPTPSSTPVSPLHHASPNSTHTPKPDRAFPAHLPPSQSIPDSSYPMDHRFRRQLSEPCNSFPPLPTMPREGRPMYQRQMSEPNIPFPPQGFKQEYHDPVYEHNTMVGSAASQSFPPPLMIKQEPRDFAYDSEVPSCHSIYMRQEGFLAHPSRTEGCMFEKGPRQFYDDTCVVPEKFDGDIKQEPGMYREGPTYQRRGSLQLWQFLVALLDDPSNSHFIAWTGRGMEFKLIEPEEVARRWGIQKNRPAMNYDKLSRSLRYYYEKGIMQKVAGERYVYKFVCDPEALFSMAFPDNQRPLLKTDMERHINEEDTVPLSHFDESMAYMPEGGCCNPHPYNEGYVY
Chain of CRX (O43186 whole entry): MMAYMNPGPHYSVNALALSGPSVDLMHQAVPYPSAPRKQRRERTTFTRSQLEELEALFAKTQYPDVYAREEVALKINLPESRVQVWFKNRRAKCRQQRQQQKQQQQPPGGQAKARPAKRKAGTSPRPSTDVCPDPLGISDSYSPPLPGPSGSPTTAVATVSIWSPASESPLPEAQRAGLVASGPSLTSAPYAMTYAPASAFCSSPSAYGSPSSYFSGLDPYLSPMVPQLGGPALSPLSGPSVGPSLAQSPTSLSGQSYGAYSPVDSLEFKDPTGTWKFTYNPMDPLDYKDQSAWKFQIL

Regarding TGCATT, the binding signal with FLI1 was 1.34 fold enrichment (6-mer frequency, TF over GST control); with ELK1 it was 1.34 fold enrichment (6-mer frequency, TF over GST control); with GABPA, 1.37 fold enrichment (6-mer frequency, TF over GST control); with ERG it was 1.24 fold enrichment (6-mer frequency, TF over GST control); with ELF1, 1.33 fold enrichment (6-mer frequency, TF over GST control); with EHF it was 1.3 fold enrichment (6-mer frequency, TF over GST control). Besides, the binding signal was 1.31 fold enrichment (6-mer frequency, TF over GST control) in the assay with SPI1; 1.34 fold enrichment (6-mer frequency, TF over GST control) in the assay with SPIB; 1.35 fold enrichment (6-mer frequency, TF over GST control) with ELK3; 1.38 fold enrichment (6-mer frequency, TF over GST control) in the assay with FEV; 1.3 fold enrichment (6-mer frequency, TF over GST control) with ETV5; 1.24 fold enrichment (6-mer frequency, TF over GST control) in the assay with HSF1. Besides, the binding signal is 1.44 fold enrichment (6-mer frequency, TF over GST control) in the assay with SPIC; 1.36 fold enrichment (6-mer frequency, TF over GST control) with ELF4; 1.38 fold enrichment (6-mer frequency, TF over GST control) with ELK4; 1.39 fold enrichment (6-mer frequency, TF over GST control) with ETV2; 1.49 fold enrichment (6-mer frequency, TF over GST control) in the assay with ELF3; 1.32 fold enrichment (6-mer frequency, TF over GST control) in the assay with CRX. In the assay with ETV1, the binding signal was 1.32 fold enrichment (6-mer frequency, TF over GST control).
